# TGFb inhibitor: TGF-b pathway inhibition. HepG2 CAGA-GFP TGF-b/SMAD3 reporter, GFP fluorescence, 18 h; TGF-beta stimulated, 500 pg/mL final. Potency, µM (titrated, usually from 46.1 µM), without a hit: top-dose activity, negative = inhibition, usual class: inhibitors. hit rate 1.2% among 410,000. AID 588855; further: potency means the concentration at half of the fitted maximal effect; on the % scale 0 is the no-effect control and ±100 the full control effect; nearly all actives have a fitted effect of over 65% in size
#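 HEPG2 CAGA-GFP, 1000 cells/well; 2 h settle, 37 C; cpd via pin tool; TGF-b 500 pg/mL final; 18 h, 37 C; GFP imaging ex488/em500-530; %Activity normalised to -TGF-b and +DMSO controls; CRC fit, curve class.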
# DT40 TDP1 no CPT: qHTS for Inhibitors of human tyrosyl-DNA phosphodiesterase 1 (TDP1): qHTS in cells in absence of CPT; DT40 Tdp1-/- hTDP1 cells, no CPT, ATP luminescence, 48 h; Potency, µM (top dose mostly 46.2 µM), inactives show at the highest dose activity change, negative = growth inhibition, most hits filed as inhibitors; hit rate 15% among 420,000; further: potency means the concentration at half of the fitted maximal effect; on the % scale 0 is the no-effect control and ±100 the full control effect; nearly all actives have a fitted effect of over 55% in size
#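 Luminescent ATP content (CellTiter-Glo) served as the growth readout. Knockout chicken DT40 cells expressing human TDP1 were exposed to compounds without camptothecin for a minimum 48 hr at 37 °C.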
# DT40 TDP1 CPT: DT40-hTDP1 cell growth loss with CPT. chicken DT40 Tdp1-/-;hTDP1 cells + 20 nM CPT, ATP luminescence, 48 h. Potency, µM (titrated, usually from 46.2 µM), for inactives: top-dose activity change, negative = growth inhibition, most hits filed as inhibitors. hit rate 12% among 420,000. AID 686979; further: potency means the concentration at half of the fitted maximal effect; on the % scale 0 is the no-effect control and ±100 the full control effect; nearly all actives have a fitted effect of over 55% in size
#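 Cell growth measured by CellTiter-Glo luminescence after a minimum 48 h, 37 C compound exposure with 20 nM CPT in Tdp1-knockout DT40 cells stably expressing hTDP1, seeded 400/well; qHTS titration format.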
# IL1B secr inh: inhibitors of inflammasome signaling (IL-1 beta secretion). THP-1 LPS/ATP IL-1B secretion, AlphaLISA, 16 h; active compounds read low. activity change, % at 57.5 µM. hit rate 4.7% among 360,000; in the data active means activity change below about -50%; inconclusive means mostly about -30% to -49%; further: on the % scale 0 is the no-effect control and ±100 the full control effect
#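 Secreted IL-1B measured by AlphaLISA bead assay after 16 h compound exposure of THP-1 cells; compounds (final up to 57.5 uM) added 1 h before LPS (250 ng/mL) and ATP (1.25 mM) stimulation; lower signal means less secretion.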
# TDP1 block: TDP1 (human) enzyme inhibition; Potency, µM (titrated, usually from 130 µM), for the others: at the highest dose activity change, negative = inhibition, usual class: inhibitors; hit rate 0.28% among 350,000; recombinant TDP1, AlphaScreen DNA substrate cleavage; further: potency means the concentration at half of the fitted maximal effect; on the % scale 0 is the no-effect control and ±100 the full control effect; nearly all actives have a fitted effect of over 40% in size
# Target sequence (Q9NUW8 whole entry, looked up): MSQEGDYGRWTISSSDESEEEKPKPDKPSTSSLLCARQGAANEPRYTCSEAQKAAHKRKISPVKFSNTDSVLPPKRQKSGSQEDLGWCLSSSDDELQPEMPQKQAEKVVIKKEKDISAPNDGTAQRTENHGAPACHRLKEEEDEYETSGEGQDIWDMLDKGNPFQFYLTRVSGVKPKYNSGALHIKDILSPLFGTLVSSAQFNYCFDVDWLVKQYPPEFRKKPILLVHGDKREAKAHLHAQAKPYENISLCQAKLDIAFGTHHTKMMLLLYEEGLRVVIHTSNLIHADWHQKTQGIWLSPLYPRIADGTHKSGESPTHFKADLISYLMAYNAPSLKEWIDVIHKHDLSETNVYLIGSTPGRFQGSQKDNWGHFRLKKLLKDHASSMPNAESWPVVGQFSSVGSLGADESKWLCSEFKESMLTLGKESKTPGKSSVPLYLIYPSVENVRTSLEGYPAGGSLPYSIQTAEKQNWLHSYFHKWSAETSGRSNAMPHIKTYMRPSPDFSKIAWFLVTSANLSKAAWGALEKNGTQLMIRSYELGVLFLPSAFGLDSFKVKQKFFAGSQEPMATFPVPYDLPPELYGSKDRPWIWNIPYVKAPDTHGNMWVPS
#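 Recombinant E. coli-expressed Tdp1 (1 nM) preincubated with compound 15 min at RT, then 5'-biotin/3'-phosphotyrosine-FITC DNA substrate (15 nM) added for 5 min. AlphaScreen beads (10 ug/ml) added, 10 min RT; tyrosine-FITC cleavage read as signal loss.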
# HepG2 viability: counter-screen for TGF-b inhibitors: cytotoxicity in HepG2 cells; AID 588856; HepG2 CAGA-GFP viability, ATP luminescence, 18 h; Potency, µM (titrated, usually from 46.1 µM), for the others: at the highest dose activity change, negative = cytotoxicity, actives largely listed as cytotoxic; hit rate 0.76% among 410,000; further: potency means the concentration at half of the fitted maximal effect
#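 CellTiter-Glo luminescence gave cytotoxicity after 18 hours at 37 degrees C. The cells were HepG2 CAGA-GFP in 1% FBS DMEM, stimulated with 500 pg/mL TGF-beta after compound addition. %Activity was normalised to no-cell wells (complete cell-killing) and DMSO (no toxicity), and curves were fitted and classified.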
# An asterisk follows results filed as active; ? = inconclusive; . = not tested or not shown; ! = a repeat was not active; [ ] = remark or other dose. In the library only some 19% were active in any assay of this set; here they are far more common. Unless noted, the call rests on the fitted dose curve; in most records, active means well fitted curve in the direction sought with a large enough effect; inconclusive means small, poorly fitted or top-dose-only effect, or another doubt; inactive means no such curve, though single readings can be large; an effect the other way counts as inactive or inconclusive.
SMILES,TGFb inhibitor,DT40 TDP1 no CPT,DT40 TDP1 CPT,IL1B secr inh,TDP1 block,HepG2 viability
CN(C)C(=O)CSc1cccc2cccnc12,?,4.61µM*,4.61µM*,-7.9,8.7%,7.08µM*
Cc1ccc(-c2csc(C(O)c3cccc(Cl)c3)n2)cc1C (centres undefined),12.6µM*,?,?,-7.1,.,-54.5%
CC(C)C(=O)N1CCN(c2ccccc2NC(=O)c2cccc3ccccc23)CC1,-1.1%,16.4µM*,?,14.6,.,-0.1%
CCOc1ccc(-c2cc(C(=O)NCCCOC)c3c(-c4ccc(CC)cc4)[nH]nc3n2)cc1,-8.9%,?,?,.,0.0%,1.0%
COc1[nH]c(/N=C/c2ccco2)c(C#N)c1C#N,7.1%,?,15.8µM*,.,3.4%,-13.5%
COc1ccc(N2CCN(Cc3cccn3-c3nnc(N4CCN(C5CCCCC5)CC4)s3)CC2)cc1,-2.2%,20.6µM*,20.6µM*,.,3.2%,-15.1%
Cc1c(C(=O)NCc2ccccn2)sc2nc(-c3ccc(F)cc3)cn12,-23.1%,?,?,-6.5,2.1%,-1.5%
CCN(CC)c1ccc(C=C2SC(=S)NC2=O)cc1,134.3%,?,13µM*,-0.2,.,-8.8%
COc1cc(C)c(Cc2cnc(N)nc2N)cc1OC,28.5%,13.3µM*,?,.,0.0%,1.6%
CCN(CC)S(=O)(=O)c1ccc(OC)c(NC(=O)C2CC(=O)N(c3ccc4c(c3)OCCO4)C2)c1 (centres undefined),-24.9%,-27.6%,-11.4%,-6.5,2.3%,-29.8%
COc1ccc(NC(=O)Cn2c(SCc3cccc(Cl)c3)nc3ccncc32)c(OC)c1OC,?,?,20.6µM*,.,7.6%,-27.0%
CCOC(=O)c1cc2c(=O)n3ccccc3nc2n(CC2CCCO2)c1=NC(=O)c1cc(C)cc(C)c1 (centres undefined),-31.4%,0.0366µM*,0.164µM*,.,2.9%,-43.7%
CCN1CCN(C(CNS(=O)(=O)c2ccc(F)cc2)c2cccnc2)CC1 (centres undefined),5.9%,10.0%,-12.9%,-15.2,-0.3%,-0.2%
Cc1noc(C)c1COC(=O)c1cc(C)n(-c2ccccc2)c1C,0.6%,20.6µM*,?,?,11.4%,-15.4%
COc1cc(Nc2nc(SCc3cccc(Cl)c3)nc3ccccc23)cc(OC)c1,-29.0%,?,?,.,-10.3%,-23.6%
O=C1N[C@H](Cc2ccccc2)COC(=O)[C@@H](Cc2ccc(F)cc2)C/C=C\C[C@H]1CC(=O)N(CCO)Cc1ccccc1,?,25.9µM*,?,-59.1*,0.0%,3.4%
CC1=C(C(=O)N(C(C)C)C(C)C)CC(CC(=O)NCCN2CCOCC2)C(=O)N1Cc1ccc(C(C)(C)C)cc1 (centres undefined),?,18.4µM*,?,?,.,-32.7%
Cc1ccccc1NC(=O)Cn1c(=O)n(CCC(=O)N2CCc3ccccc3C2)c(=O)c2ccccc21,-1.8%,14.6µM*,16.4µM*,.,6.4%,-10.3%
CCOC(NC(=O)c1ccccc1)C(NC(=O)c1ccccc1)OCC (centres undefined),-27.1%,0.3%,-11.6%,15.4,3.3%,2.1%
COC(=O)[C@H]1C[C@H](OC(=O)NCc2ccccc2F)[C@@]2(O)CN(S(=O)(=O)c3ccc(C)cc3)CC2[C@H]1C(=O)OC (some centres undefined),11.3%,23.1µM*,?,-0.4,.,2.6%
O=C(COC(=O)c1cc2c(s1)CCCC2)Nc1ccc(Cl)cn1,-1.8%,14.5%,-19.0%,28.3,0.6%,22.8%
COc1ccc(OC)c(Nc2nc(-c3sc(NC(=O)c4ccccc4)nc3C)cs2)c1,.,.,.,.,3.4%,.
Cc1ccccc1OCc1nnc(SCC(=O)Nc2ccc3nc(SCC(=O)NC(C)(C)C)sc3c2)n1C,7.0%,?,18.4µM*,-11.0,-1.1%,0.2%
C(=C\c1ccccc1)/CN1CCN(C(c2ccccc2)c2nnnn2C2CCCC2)CC1 (centres undefined),?,23.1µM*,18.4µM*,-4.7,.,-7.6%
CCOc1ccccc1C(=O)NCC(=O)N1CCC(C)CC1,4.3%,-0.7%,13.5%,-17.4,0.4%,-11.9%
SMILES,TGFb inhibitor,DT40 TDP1 no CPT,DT40 TDP1 CPT,IL1B secr inh,TDP1 block,HepG2 viability
Cc1ccc(-c2nc(-c3cc4cccc(OCc5ccccc5F)c4oc3=O)no2)cc1,0.1%,-10.2%,-8.9%,.,3.6%,5.7%
CC1CCC(NC(=O)C2CCN(c3c4c(nc5ncnn35)CCC4)CC2)CC1 (centres undefined),-18.9%,16.4µM*,?,39.7,.,-14.3%
Cc1cc2c(c(-c3nc4ccccc4s3)c1)OC(CNC(=O)c1occc1C)C2 (centres undefined),.,?,19.3%[9.04 µM],.,.,.
S=C(Nc1ccc(Cl)cc1)NC1CC2CCCC(C1)N2C1CCCC1 (centres undefined),?,?,?,-23.3,4.0%,1.8%
CCOc1ccc(-c2nnc(SCC(=O)Nc3cc(C)on3)o2)cc1,2.4%,?,8.2µM*,0.0,5.8%,3.3%
Cc1ccc(Cn2ncc3c(N4CCN(CC#N)CC4)ncnc32)cc1,-22.9%,?,-15.5%,-15.2,6.0%,-21.3%
CCOC(CCn1c(SCc2ccc([N+](=O)[O-])cc2)nc2ccccc2c1=O)OCC,-26.6%,13µM*,14.6µM*,?,0.0%,-6.1%
CCOC(=O)c1c(C)oc2ncnc(Nc3ccc(F)cc3Cl)c12,33.0%,-17.3%,3.0%,.,5.3%,25.7%
COc1ccc(/C=N/NC(=O)c2nc(Cl)c(Cl)c(N)c2Cl)cc1COc1ccc(F)cc1F,-28.1%,?,?,60.9,1.0%,-41.4%
COCCN1C(=O)c2ccccc2C1c1nnnn1-c1ccc2c(c1)OCCO2 (centres undefined),.,4.8%,-9.1%,0.0,.,.
CC(C)c1ccc(Nc2nc(NCc3ccco3)nc(N3CCOCC3)n2)cc1,4.2%,?,?,-21.5,9.4%,-12.7%
Cc1cc(C)c2[nH]c(=O)c(CN(CC3CCCO3)C(=O)C3CCCO3)cc2c1 (centres undefined),27.8%,-7.5%,-13.9%,-3.5,-2.1%,-0.7%
COC(=O)c1cc2c(s1)-c1cc(F)ccc1OC2,3.3%,-18.9%,-10.0%,-1.9,0.0%,5.9%
CCOc1cc(-c2ccc(OC(=O)c3ccccc3F)cc2)cc(=O)c2c(C)oc(C)c12,-1.4%,13µM*,13µM*,.,4.7%,-6.8%
COc1ccc(/C=N/NC(=O)c2ccoc2C)cc1COc1c(C)cccc1C,-15.7%,14.6µM*,11.6µM*,5.6,7.8%,-36.3%
COc1ccc(OC)c(C=Cc2ccc([N+](=O)[O-])cc2)c1,1.6%,?,-11.9%,-15.5,.,-17.2%
NC(=O)c1c(NC(=O)CN2CCCC2)sc2c1CCCC2,?,16.4µM*,9.2µM*,-2.6,2.3%,6.1%
